Test results from PubChem BioAssay (NCI).
This is part of a sample that, as a whole, favours compounds with a hit. Of some 83,000 tested, about 20% had one in any assay.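 For each line, cells grew in 96-well plates with the test compound present at a single concentration for 48 hours.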 Unmarked numbers belong to inactive results. Activity calls are given as the source filed them.

Tested on: HL-60(TB) leukemia
Experiment: NCI-60 one-dose screen, 48 h (100 = growth as untreated, 0 = no growth, -100 = all killed)
Details: 10 µM unless noted
Experimental: Growth inhibition of the HL-60(TB) human tumor cell line is measured as a screen for anti-cancer activity. Cells are grown in 96 well plates and exposed to the test compound for 48 hours. Compounds are tested at a single concentration, which is 10^-5 M for most compounds. The reported endpoint is percent growth (GI% or GIPRCNT), where numbers from 0 - 100% represent growth inhibition, and numbers from -100% - 0 represent cell death. For example, a value of 40 represents 60% growth inhibition. A value of 0 means no net growth occurred over the course of the experiment. A value of -40 indicates 40% of cells at the beginning of the experiment died by the end of the experiment. A value of -100 means all cells are dead at the end of the experiment.
NCI-60 Human Tumor Cell Lines Screen was performed using the standard one-dose NCI protocol, which is described in more detail at https://dtp.cancer.gov/discovery_development/nci-60/default.htm.
Compounds with GIPRCNT values below 10 were considered active. Activity score was based on GIPRCNT using the following formula: […]
Score is 0 for GIPRCNT values of 100 or above, 50 for GIPRCNT values of 0, and 100 for GIPRCNT values of -100.

**Q.** Which growth does the source give for `CCCCC1CCCC12NC(=O)NC2=O` (stereo not given) here?
**A.** 84.6%

**Q.** For `Nc1ccc(Br)cn1`, which growth is on record?
**A.** 75.5%

**Q.** For `O=Cc1ccc(O)c2ncccc12`, which growth is on record?
**A.** -69.3% (active)

**Q.** How did the growth turn out when `CSc1nc(N)n2nccc2n1` was run?
**A.** 106%

**Q.** With `CCOC(=O)N[C@H]1CCc2cc(OC)c(OC)c(OC)c2-c2ccc(SC)c(=O)cc21` as the molecule, how does the growth read?
**A.** -28.9% (active)

**Q.** With `CN1CCN(Cc2ccc(NC(=O)c3cncc(C#Cc4c(N)ncc5ccc(F)cc45)c3)cc2C(F)(F)F)CC1` as the molecule, how does the growth read?
**A.** 17.4%

**Q.** For `C[Si](C)(C)Cc1ccccc1`, which growth is on record?
**A.** 125%

**Q.** How did the growth turn out when `Cc1nc2ccccc2n1-c1ncnc2c1CC(C)c1ccccc1N2C` (stereo not given) was run?
**A.** 83.8%

**Q.** With `O=C(Nc1ccc(-n2ccc3c(NC(=O)c4ccccc4)nccc32)cc1)Nc1ccc(Cl)c(Cl)c1` as the molecule, how does the growth read?
**A.** -16.4% (active)

**Q.** With `COc1cc(C(=O)N/N=C/c2cc3cc(OCc4ccccc4)ccc3nc2OC)cc(OC)c1OC` as the molecule, how does the growth read?
**A.** 98.9%

**Q.** For `O=c1[nH]c2cc(Cl)c(Cl)cc2n2cc3ncccc3c12`, which growth is on record?
**A.** 65.5%

**Q.** Which growth does the source give for `CC#CC(=O)N1CCC[C@H]1c1nc(-c2ccc(C(=O)Nc3ccccn3)cc2)c2c(N)nccn12` here?
**A.** 130%

**Q.** With `CCN1C(=O)N(CC)C2C1NN=c1s/c(=C\c3cnc(C)n3C)c(=O)n12` (stereo not given) as the molecule, how does the growth read?
**A.** -33.3% (active)

**Q.** For `COc1ccc(C2C(C#N)=C(N)Oc3c2sc2c(C)cccc32)cc1` (stereo not given), which growth is on record?
**A.** -13.9% (active)

**Q.** Which growth does the source give for `O=S(=O)(NCl)c1ccccc1` here?
**A.** 99.8%

**Q.** `Cc1ccc(-c2[nH][nH]c(=O)c2-c2nc3ccccc3s2)cc1` was tested. Which growth did it give?
**A.** 101%

**Q.** For `COC(=O)C1=C(C)NC(C)=C(C(=O)OC)C(N2C(=O)CCC2=O)C1` (stereo not given), which growth is on record?
**A.** 90.8%

**Q.** For `CC(C)(CCCN=C(N)Nc1ccc(Cl)cc1)c1ccc(F)cc1`, which growth is on record?
**A.** 93.4%

**Q.** For `CCCCCC(=O)Oc1ccc(/C(=C(\C)c2ccccc2)c2ccc(OCCN3CCCCC3)cc2)cc1`, which growth is on record?
**A.** 70.2%

**Q.** Which growth does the source give for `Cc1nc2sc(C(=O)Nc3ccccc3)c(N)c2cc1C(O)c1ccccc1` (stereo not given) here?
**A.** -54% (active)

**Q.** With `COc1ccc(/C=C/c2nc(Nc3ccc(S(=O)(=O)Nc4cc(C)on4)cc3)c3ccccc3n2)cc1` as the molecule, how does the growth read?
**A.** 80.9%

**Q.** With `Cc1ccc(C)n1-c1ccsc1C(=O)NNC(=O)CCl` as the molecule, how does the growth read?
**A.** 104%

**Q.** For `Cc1c(C(C)(C)O)cn2ncnc(Oc3ccc(NC(=O)Nc4ccc(Cl)c(C(F)(F)F)c4)c(F)c3)c12`, which growth is on record?
**A.** 63.1%

**Q.** For `CC1CC(O)CC(C)(C)C1.CC1CC(O)CC(C)(C)C1.CC1CC(O)CC(C)(C)C1.CC1CC(O)CC(C)(C)C1.[Ti]` (stereo not given), which growth is on record?
**A.** 104%

**Q.** `COc1cc(C2CC(c3ccc(N(C)C)cc3)=NN2C(C)=O)cc(OC)c1OC` (stereo not given) was tested. Which growth did it give?
**A.** -3.98% (active)

**Q.** With `COc1ccc2nc(NNC(=O)c3cnccn3)c3cccn3c2c1` as the molecule, how does the growth read?
**A.** -27.1% (active)

**Q.** Which growth does the source give for `COc1ccc(NCc2cn(-c3ccc(C(=O)O)cc3)nc2-c2ccc(C(=O)O)cc2)cc1C(F)(F)F` here?
**A.** 118%

**Q.** Which growth does the source give for `O=C(O)c1cccc([N+](=O)[O-])c1/C=C/c1ccccc1` here?
**A.** 97.4%

**Q.** For `CCOC(=O)C1=C(C)n2nc(CC#N)c(C#N)c2NC1c1ccc(CC)cc1` (stereo not given), which growth is on record?
**A.** 115%

**Q.** `CCOC(=O)C(CC)n1c(=O)c2cc(OC)c(OC)cc2c2cnc3[nH]ccc3c21` (stereo not given) was tested. Which growth did it give?
**A.** 62.1%

**Q.** Which growth does the source give for `CCC(c1cccc(O)c1)C(CC)c1cccc(O)c1` (stereo not given) here?
**A.** 20.7%

**Q.** `CCCCCO/N=C\c1c2c(O)c3c(O)c(C)c4c(c3c1O)C(=O)C(C)(O/C=C\C(OC)C(C)C(OC(C)=O)C(C)C(O)C(C)C(O)C(C)/C=C\C=C(\C)C(=O)N2)O4` (stereo not given) was tested. Which growth did it give?
**A.** -6.96% (active)

**Q.** With `Cc1ccc(C(CN(C)C)C(=O)c2ccccc2)cc1` (stereo not given) as the molecule, how does the growth read?
**A.** -31.3% (active)

**Q.** `FC(F)(F)c1cc(NC2=NCCN=C(Nc3cc(C(F)(F)F)cc(C(F)(F)F)c3)SS2)cc(C(F)(F)F)c1` was tested. Which growth did it give?
**A.** 52.9%

**Q.** Which growth does the source give for `Oc1ccccc1-c1nnc(Cn2c(Cc3cccc4ccccc34)nc3ccccc32)o1` here?
**A.** 96%

**Q.** With `COc1ccc(-n2c(SCc3cc(OC)c(OC)c(OC)c3)nc3ccc(C)cc3c2=O)cc1` as the molecule, how does the growth read?
**A.** 31.1%

**Q.** How did the growth turn out when `O=C(NN1C(=O)c2cc(C(=O)O)c(C(=O)O)cc2C1=O)c1ccncc1` was run?
**A.** 109%

**Q.** Which growth does the source give for `O=C(O)CCCCNC(=O)c1ccccc1` here?
**A.** 101%

**Q.** `Clc1ccc(C2=Nn3c(nnc3-c3cc(Cl)cc(Cl)c3Cl)SC2)cc1` was tested. Which growth did it give?
**A.** -15% (active)

**Q.** `Brc1ccc(-c2nnc3c4[nH]ccc4ncn23)cc1` was tested. Which growth did it give?
**A.** 100%
